Screening data as filed in PubChem.
NCOA2 inhibitor: inhibits human steroid receptor coactivator 2 | Q15596 | HEK293 GAL4-SRC2 luciferase reporter, luminescence | inhibition, % at 9 µM | hit rate 0.17% among 370,000 | AID 651957;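 active means inhibition above the mean inhibition of all tested compounds plus 3 SD, set per campaign, cut at about 52% in these data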
NCOA3 inh: inhibitors of human steroid receptor coactivator 3 (SRC3); Q9Y6Q9; HEK293 GAL4-SRC3 luciferase reporter, luminescence; inhibition, % at 3.6 µM; hit rate 0.17% among 360,000; AID 588352;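 active means inhibition above a per-campaign cutoff, the mean of all compounds plus 3 SD, cut at about 60% in these data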;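 further: higher means less SRC3-driven luciferase light from the GAL4 reporter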
LRH-1 inv ag: NR5A2 inverse agonism in reporter assay; HEK293T StAR-luciferase reporter, LRH-1 transfected, 24 h; inhibition, % at 3.6 µM; hit rate 0.13% among 360,000;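 active means inhibition above the mean inhibition of all tested compounds plus 3 SD, cut at about 73% in these data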
NCOA1 inh: human NCOA1 inhibition; hit rate 0.12% among 360,000; HEK293 GAL4-SRC1 luciferase reporter, luminescence; inhibition, % at 3.6 µM; Q15788;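 active means inhibition above the campaign mean plus 3 SD, with each screening campaign given its own cutoff, cut at about 60% in these data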
LGR2 inh: Drosophila LGR2 receptor signaling inhibition; HEK293 LGR2, CRE-luciferase, bursicon-stimulated, 4 h; inhibition, % at 9.99 µM; hit rate 0.35% among 380,000;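 active means drop in luminescence signal, shown as inhibition above about 50% in the replicate tests, limit read from the data, passing the limit was not always enough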;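 further: agonist challenge used bursicon conditioned medium at about half maximal strength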
Of the large screens only hits and unclear results are named; the others gave an inactive call. In the library only some 0.48% were active in any assay of this set; here they are far more common.

Cc1cc(C)c(C#N)c(SCc2nnc(-c3ccccc3)o2)n1	NCOA2 inhibitor 67, NCOA3 inh 79, LRH-1 inv ag 87, NCOA1 inh 80, LGR2 inh 77
O=C1C(Nc2ccccc2)=C/C(=N/S(=O)(=O)c2cccs2)c2ccccc21	NCOA3 inh 87, LRH-1 inv ag 79, NCOA1 inh 85 (no result: NCOA2 inhibitor, LGR2 inh)
C[C@@H]1C[C@H]2O[C@@H]2/C=C\C=C\C(=O)Cc2cc(O)cc(O)c2C(=O)O1	NCOA2 inhibitor 55.0 (no result: NCOA3 inh, LRH-1 inv ag, NCOA1 inh, LGR2 inh)
Cc1oc(-c2ccc(Cl)cc2)nc1CS(=O)CC(=O)NCc1ccccc1 (centres undefined)	none
N#Cc1cc2c(nc1SCC(=O)N1CCOCC1)CCCCC2	NCOA3 inh 65 (no result: LGR2 inh)
COC(=O)Cc1ccc(NC(=O)c2ccc(C(C)(C)C)cc2)cc1	NCOA2 inhibitor 83.2 (no result: LGR2 inh)
S=C(NCCCc1cnc[nH]1)NCCCN(Cc1ccc(Cl)cc1)c1ccc(Br)cn1	LRH-1 inv ag 94.0
O=[N+]([O-])c1ccc(O)c(/C=N/Nc2nn[nH]n2)c1	none
COCC#Cc1cnc2c(c1)C(=O)N([C@H](C)CO)C[C@@H](C)[C@@H](CN(C)C(=O)CCN1CCCCC1)O2	none (no result: NCOA2 inhibitor, NCOA3 inh, LRH-1 inv ag, NCOA1 inh)
C[C@H](CO)N1C[C@H](C)[C@H](CN(C)Cc2ccc(C(F)(F)F)cc2)Oc2ccc(NC(=O)Cn3cnnn3)cc2C1=O	none (no result: NCOA2 inhibitor, NCOA3 inh, LRH-1 inv ag, NCOA1 inh)
COc1ccc(/C=C/C(=O)Nc2ccccc2C(=O)O)cc1OC	LGR2 inh 81
COC(=O)c1ccc(/C=C2/SC(=S)N(CCCC(=O)Nc3ccccn3)C2=O)cc1	none
Cc1c(/C(O)=C2/C(=O)C(=O)N(Cc3cccnc3)C2c2cccs2)cnn1-c1ccccc1 (centres undefined)	none (no result: LGR2 inh)
COc1ccc(NC(=O)c2cc([N+](=O)[O-])ccc2O)cc1	NCOA2 inhibitor 76.3, LGR2 inh 96.0
COc1cccc(NC(=O)Nc2ccc3c(c2)C(=O)N(C)C[C@@H](OC)[C@@H](C)CN(C)[C@H](C)CO3)c1	none (no result: NCOA2 inhibitor, NCOA3 inh, LRH-1 inv ag, NCOA1 inh)
O=c1c2ccccc2oc2cc(C#CC3(O)CCCCC3)ccc12	NCOA3 inh 62.3, NCOA1 inh 65.0 (no result: LGR2 inh)
O=C(Nc1ccccc1)Nc1ncc([N+](=O)[O-])s1	LGR2 inh 65.4
C[C@@H]1CCCCO[C@@H](CN(C)Cc2ccc(C(F)(F)F)cc2)[C@@H](C)CN([C@@H](C)CO)C(=O)c2cc(NS(=O)(=O)c3ccc(Cl)cc3)ccc2O1	none (no result: NCOA2 inhibitor, NCOA3 inh, LRH-1 inv ag, NCOA1 inh)
CCCN(C)C[C@H]1OCCCC[C@@H](C)Oc2ccc(NS(C)(=O)=O)cc2C(=O)N([C@@H](C)CO)C[C@H]1C	none (no result: NCOA2 inhibitor, NCOA3 inh, LRH-1 inv ag, NCOA1 inh)
CCC(=O)N(C)C[C@@H]1Oc2cc(C3=CCCCC3)ccc2S(=O)(=O)N([C@H](C)CO)C[C@@H]1C	none (no result: NCOA2 inhibitor, NCOA3 inh, LRH-1 inv ag, NCOA1 inh)
COc1ccc(/C=C/C(=O)Nc2ccccc2C(F)(F)F)cc1OC	none
N/C(=N\OC(=O)c1ccc2ccccc2c1)c1ccccn1	LGR2 inh 97.5
COC(=O)c1ccccc1NC1=C/C(=N\S(=O)(=O)c2ccc(C(=O)O)cc2)c2ccccc2C1=O	none (no result: NCOA2 inhibitor, LGR2 inh)
S=C(NCCCc1cnc[nH]1)NCCCN(Cc1ccccc1)c1ccc(Br)cn1	none
CN(C)c1ccc(/C=N/N=C/c2ccccc2O)cc1	LGR2 inh 56
Cc1ccc(C#N)c(SCc2nnc(-c3ccc(Cl)cc3)o2)n1	NCOA2 inhibitor 54, NCOA3 inh 75, NCOA1 inh 69, LGR2 inh 66
Cc1noc(C)c1S(=O)(=O)Nc1ccc2c(c1)CC(=O)N([C@H](C)CO)C[C@@H](C)[C@@H](CN(C)Cc1ccc(-c3ccccc3)cc1)O2	none (no result: NCOA2 inhibitor, NCOA3 inh, LRH-1 inv ag, NCOA1 inh)
Cc1cc([N+](=O)[O-])nn1CCCC(=O)Nc1ccc(Cl)cc1Cl	NCOA1 inh 62.1
CNC(=O)c1cc(Oc2ccc(NC(=O)Nc3ccc(Cl)c(C(F)(F)F)c3)cc2)ccn1	NCOA2 inhibitor 64.6 (no result: LGR2 inh)
COc1ccc(/C=C2\SC(=S)N(CCCC(=O)Nc3ccc(O)cc3)C2=O)cc1	NCOA2 inhibitor 60
C[C@H]1CN([C@@H](C)CO)C(=O)c2cc(-c3cccc(F)c3)cnc2O[C@H]1CN(C)C(=O)C1CC1	none (no result: NCOA2 inhibitor, NCOA3 inh, LRH-1 inv ag, NCOA1 inh)
Cc1ccc(C)c(S(=O)(=O)N(C(=O)c2ccncc2)c2ccc(OC(=O)c3ccncc3)cc2)c1	LGR2 inh 96
CN(C)C(=O)COc1ccc2ccc(=O)oc2c1	none (no result: LGR2 inh)
C[C@H](CO)N1C[C@H](C)[C@@H](CN(C)C(=O)Nc2ccc(C(F)(F)F)cc2)OCCCC[C@H](C)Oc2ccc(NC(=O)Nc3ccc(F)cc3)cc2C1=O	none (no result: NCOA2 inhibitor, NCOA3 inh, LRH-1 inv ag, NCOA1 inh)
COc1cccc(-c2cc(C(=O)Nc3cccc(O)c3)no2)c1	LGR2 inh 78.7
CCN(CCO)c1ccc(N=Nc2cc(C)[nH]n2)cc1	LGR2 inh 91.9
CCCCC(=O)Nc1cccc(-c2csc(-c3ccccc3)n2)c1	none
C[C@H]1CN([C@@H](C)CO)S(=O)(=O)c2ccc(-c3ccccc3)cc2O[C@H]1CN(C)C(=O)c1ccccc1F	none (no result: NCOA2 inhibitor, NCOA3 inh, LRH-1 inv ag, NCOA1 inh)
C[C@@H]1C[C@@H]2O[C@H]2CCCCC(=O)Cc2cc(O)cc(O)c2C(=O)O1	none (no result: NCOA3 inh, LRH-1 inv ag, NCOA1 inh, LGR2 inh)
CC(=O)N(C)C[C@H]1Oc2ncc(C#C[C@@H](C)O)cc2C(=O)N([C@@H](C)CO)C[C@H]1C	none (no result: NCOA2 inhibitor, NCOA3 inh, LRH-1 inv ag, NCOA1 inh)
Cc1ccc(S(=O)(=O)Nc2ccccc2C(=O)Nc2nc(-c3ccc(F)cc3)cs2)cc1	none
